Measurements taken from PubChem BioAssay AID1159580 (chemical genetic matrix, 2015).
In all, about 5,500 compounds went through this assay and about 2,000 (36%) were called active. Inconclusive results (about 18%) are left out. No stated cut-off is given here; in the data, active means normalized growth mostly below about 0.91 (no sharp cut-off); inconclusive means no clear call, values can overlap the other calls; inactive means mostly above about 0.92. This is one part of the list.

Test: chemical genetic growth profiling, strain panel (AID 1159580);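 further: tested at 20 µM; growth read once vehicle control cultures reached saturation at 30 °C; 1 = growth at the plate median or of vehicle wells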
Conditions: growth OD

Measured: normalized growth

CC(=O)Oc1ccccc1C(=O)Oc1ccccc1C(=O)O
inactive: S. cerevisiae deletion strains, locus YJR075W, strain HOC1, stronger effect = lower value 1.02 | S. cerevisiae deletion strains, locus YKL009W, strain mrt4, stronger effect = lower value 0.981 | S. cerevisiae deletion strains, locus YKL068W, stronger effect = lower value 0.985 | S. cerevisiae deletion strains, locus YKL085W, strain MDH1 (second series), stronger effect = lower value 0.998 | S. cerevisiae deletion strains, locus YKL085W, strain MDH1, stronger effect = lower value 0.998 | S. cerevisiae deletion strains, locus YKL160W, strain elf1, stronger effect = lower value 0.999 | S. cerevisiae deletion strains, locus YKL190W, strain CNB1, stronger effect = lower value 1 | S. cerevisiae deletion strains, locus YKR001C, strain vps1, stronger effect = lower value 0.979 | S. cerevisiae deletion strains, locus YKR026C, strain gcn3, stronger effect = lower value 1.01 | S. cerevisiae deletion strains, locus YKR091W, strain srl3, stronger effect = lower value 1 | S. cerevisiae deletion strains, locus YLL001W, strain dnm1, stronger effect = lower value 1 | S. cerevisiae deletion strains, locus YLL026W, stronger effect = lower value 1.01 | S. cerevisiae deletion strains, locus YLL041C, strain sdh2, stronger effect = lower value 1 | S. cerevisiae deletion strains, locus YLR027C, strain aat2, stronger effect = lower value 1.01 | S. cerevisiae deletion strains, locus YLR039C, strain RIC1, stronger effect = lower value 0.983 | S. cerevisiae deletion strains, locus YLR058C, strain SHM2, stronger effect = lower value 0.995 | S. cerevisiae deletion strains, locus YLR102C, strain apc9, stronger effect = lower value 0.976 | S. cerevisiae deletion strains, locus YLR113W, strain HOG1, stronger effect = lower value 0.977 | S. cerevisiae deletion strains, locus YLR221C, strain rsa3, stronger effect = lower value 0.998 | S. cerevisiae deletion strains, locus YLR258W, strain gsy2, stronger effect = lower value 0.994 | S. cerevisiae deletion strains, locus YLR262C, strain YPT6 (second series), stronger effect = lower value 1 | S. cerevisiae deletion strains, locus YLR262C, strain YPT6, stronger effect = lower value 0.969 | S. cerevisiae deletion strains, locus YLR268W, strain sec22, stronger effect = lower value 1 | S. cerevisiae deletion strains, locus YLR320W, strain mms22, stronger effect = lower value 0.998 | S. cerevisiae deletion strains, locus YLR330W, strain CHS5, stronger effect = lower value 0.992 | S. cerevisiae deletion strains, locus YLR342W, strain FKS1 (second series), stronger effect = lower value 0.99 | S. cerevisiae deletion strains, locus YLR342W, strain FKS1, stronger effect = lower value 1 | S. cerevisiae deletion strains, locus YLR357W, strain rsc2, stronger effect = lower value 1.01 | S. cerevisiae deletion strains, locus YLR370C, strain arc18, stronger effect = lower value 1 | S. cerevisiae deletion strains, locus YLR371W, strain rom2, stronger effect = lower value 0.975 | S. cerevisiae deletion strains, locus YLR384C, strain iki3, stronger effect = lower value 0.995 | S. cerevisiae deletion strains, locus YLR418C, strain cdc73, stronger effect = lower value 0.997 | S. cerevisiae deletion strains, locus YML016C, strain PPZ1, stronger effect = lower value 0.996 | S. cerevisiae deletion strains, locus YML032C, strain rad52, stronger effect = lower value 0.983 | S. cerevisiae deletion strains, locus YML120C, strain ndi1, stronger effect = lower value 1.01 | S. cerevisiae deletion strains, locus YML124C, strain tub3, stronger effect = lower value 0.992 | S. cerevisiae deletion strains, locus YMR058W, strain fet3, stronger effect = lower value 1.01 | S. cerevisiae deletion strains, locus YMR078C, strain ctf18, stronger effect = lower value 0.984 | S. cerevisiae deletion strains, locus YMR125W, strain sto1, stronger effect = lower value 0.986 | S. cerevisiae deletion strains, locus YMR129W, stronger effect = lower value 0.997 | S. cerevisiae deletion strains, locus YMR205C, strain PFK2, stronger effect = lower value 0.998 | S. cerevisiae deletion strains, locus YMR223W, strain ubp8, stronger effect = lower value 0.969 | S. cerevisiae deletion strains, locus YMR231W, strain pep5, stronger effect = lower value 0.996 | S. cerevisiae deletion strains, locus YMR263W, strain SAP30, stronger effect = lower value 1.01 | S. cerevisiae deletion strains, locus YMR307W, strain GAS1, stronger effect = lower value 0.995 | S. cerevisiae deletion strains, locus YNL067W, strain RPL9B, stronger effect = lower value 1.01 | S. cerevisiae deletion strains, locus YNL071W, strain lat1, stronger effect = lower value 1.01 | S. cerevisiae deletion strains, locus YNL128W, strain TEP1, stronger effect = lower value 1 | S. cerevisiae deletion strains, locus YNL153C, strain GIM3, stronger effect = lower value 1.01 | S. cerevisiae deletion strains, locus YNL183C, strain NPR1, stronger effect = lower value 0.921 | S. cerevisiae deletion strains, locus YNL209W, strain ssb2, stronger effect = lower value 1.01 | S. cerevisiae deletion strains, locus YNL233W, strain BNI4, stronger effect = lower value 0.999 | S. cerevisiae deletion strains, locus YNL248C, strain rpa49, stronger effect = lower value 0.925 | S. cerevisiae deletion strains, locus YNL250W, strain rad50, stronger effect = lower value 0.974 | S. cerevisiae deletion strains, locus YNL271C, strain bni1, stronger effect = lower value 0.971 | S. cerevisiae deletion strains, locus YNL298W, strain CLA4, stronger effect = lower value 0.979 | S. cerevisiae deletion strains, locus YNL307C, strain MCK1, stronger effect = lower value 0.983 | S. cerevisiae deletion strains, locus YNL322C, strain KRE1 (second series), stronger effect = lower value 0.998 | S. cerevisiae deletion strains, locus YNL322C, strain KRE1, stronger effect = lower value 1 | S. cerevisiae deletion strains, locus YNR049C, strain mso1, stronger effect = lower value 1.01 | S. cerevisiae deletion strains, locus YNR052C, strain pop2, stronger effect = lower value 0.975 | S. cerevisiae deletion strains, locus YOL006C, strain TOP1, stronger effect = lower value 1 | S. cerevisiae deletion strains, locus YOL012C, strain htz1 0.794 | S. cerevisiae deletion strains, locus YOL147C, strain pex11, stronger effect = lower value 0.991 | S. cerevisiae deletion strains, locus YOR001W, strain rrp6, stronger effect = lower value 0.972 | S. cerevisiae deletion strains, locus YOR061W, strain CKA2, stronger effect = lower value 0.995 | S. cerevisiae deletion strains, locus YOR069W, strain VPS5, stronger effect = lower value 0.992 | S. cerevisiae deletion strains, locus YOR070C, strain gyp1, stronger effect = lower value 1.02 | S. cerevisiae deletion strains, locus YOR080W, strain dia2, stronger effect = lower value 1 | S. cerevisiae deletion strains, locus YOR083W, strain WHI5, stronger effect = lower value 1.01 | S. cerevisiae deletion strains, locus YOR106W, strain vam3, stronger effect = lower value 1.01 | S. cerevisiae deletion strains, locus YOR136W, strain idh2, stronger effect = lower value 0.978 | S. cerevisiae deletion strains, locus YOR144C, strain elg1, stronger effect = lower value 0.991 | S. cerevisiae deletion strains, locus YOR184W, strain ser1, stronger effect = lower value 0.971 | S. cerevisiae deletion strains, locus YOR231W, strain MKK1, stronger effect = lower value 0.992 | S. cerevisiae deletion strains, locus YOR265W, strain rbl2, stronger effect = lower value 1.03 | S. cerevisiae deletion strains, locus YOR270C, strain vph1, stronger effect = lower value 1.01 | S. cerevisiae deletion strains, locus YOR290C, strain snf2, stronger effect = lower value 0.974 | S. cerevisiae deletion strains, locus YOR316C, strain cot1, stronger effect = lower value 0.978 | S. cerevisiae deletion strains, locus YPL051W, strain arl3, stronger effect = lower value 1.03 | S. cerevisiae deletion strains, locus YPL055C, strain LGE1, stronger effect = lower value 1.02 | S. cerevisiae deletion strains, locus YPL078C, strain atp4, stronger effect = lower value 0.998 | S. cerevisiae deletion strains, locus YPL106C, strain sse1, stronger effect = lower value 0.993 | S. cerevisiae deletion strains, locus YPL240C, strain hsp82, stronger effect = lower value 1.01 | S. cerevisiae deletion strains, locus YPL241C, strain CIN2, stronger effect = lower value 0.965 | S. cerevisiae deletion strains, locus YPL256C, strain CLN2, stronger effect = lower value 0.992 | S. cerevisiae deletion strains, locus YPR119W, strain clb2, stronger effect = lower value 0.991 | S. cerevisiae deletion strains, locus YPR141C, strain kar3, stronger effect = lower value 0.975 | S. cerevisiae deletion strains, locus YPR163C, strain tif3, stronger effect = lower value 0.987 | S. cerevisiae deletion strains, locus YPR167C, strain met16, stronger effect = lower value 0.988 | S. cerevisiae deletion strains, strain wtn01, stronger effect = lower value 0.998 | S. cerevisiae strains, strain wild type, stronger effect = lower value 0.998
